Here are results for eight compounds from PubChem BioAssay (NCATS).

Several values for one entry are separate records, joined by “and”; a condition that tells them apart may be missing. Equal entries are not always repeated. Values without a mark were called inactive. Inconclusive results are not listed. Activity calls are given as the source filed them. The call rests on the fitted dose curve; in most records, active means well fitted curve in the direction sought with a large enough effect; inconclusive means small, poorly fitted or top-dose-only effect, or another doubt; inactive means no such curve, though single readings can be large; an effect the other way counts as inactive or inconclusive.

Test [1] has as its target Cytochrome P450 2C9 (Homo sapiens) (UniProt P11712). Briefly: qHTS Assay for Inhibitors and Substrates of Cytochrome P450 2C9 (AID 883). Further: nearly all actives have a fitted effect of over 60% in size. Further: potency means the concentration at half of the fitted maximal effect. On activity change, negative = inhibition: on the % scale 0 is the no-effect control and ±100 the full control effect. Summed up:
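10nM CYP2C9 + 100uM Luciferin-H (=KM), 25mM KPO4; cpd 10 min 37C; NADPH regen, 60 min 37C; stop/detect with P450 Glo-Buffer 20 min; luminescence. Norm. to 57uM sulphaphenazole as full inhibition.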
In general terms: Quantitative high-throughput screening tests each substance at several concentrations.

In test [2] the target is Cytochrome P450 3A4 (Homo sapiens) (UniProt P08684). Briefly: qHTS Assay for Inhibitors and Substrates of Cytochrome P450 3A4 (AID 884). Further: nearly all actives have a fitted effect of over 50% in size. Further: potency means the concentration at half of the fitted maximal effect. On activity change, negative = inhibition: series mostly up to about 57 µM; on the % scale 0 is the no-effect control and ±100 the full control effect. Summed up:
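20 nM human CYP3A4 with 25 uM Luciferin-PPXE (at KM) in 200 mM KPO4, preincubated 10 min with compound; NADPH regeneration started a 60 min RT reaction. Luciferin detected by luminescence, normalized to 57 uM ketoconazole as full inhibition.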

Test [3] has the same target. Briefly: qHTS Assay for Activators of Cytochrome P450 3A4 (AID 885). Further: nearly all actives have a fitted effect of over 65% in size. Summed up: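 Human CYP3A4 (20 nM) with Luciferin-PPXE at 25 uM (its KM) in 200 mM KPO4; 10 min compound preincubation, then NADPH regeneration and 60 min reaction at RT. Luciferin read by luminescence; normalized to 57 uM ketoconazole full inhibition.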
Test [4] deals with Cytochrome P450 2D6 (Homo sapiens) (UniProt P10635). Briefly: qHTS Assay for Inhibitors and Substrates of Cytochrome P450 2D6 (AID 891).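 Further: luciferin methyl ether substrate demethylated by CYP2D6 with NADPH regeneration; on the % scale 0 is the no-effect control and ±100 the full control effect; nearly all actives have a fitted effect of over 60% in size.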 Summed up:
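Human CYP2D6 (5 nM) with 30 uM Luciferin-ME EGE (at Km) in 100 mM KPO4, compound preincubated 10 min, then NADPH regeneration system for 60 min at room temperature. Luciferin read by luminescence; normalized to 1.43 uM quinidine.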

For test [5], the target named is Cytochrome P450 2C19 (Homo sapiens) (UniProt P33261). Briefly: qHTS Assay for Inhibitors and Substrates of Cytochrome P450 2C19 (AID 899). Further: nearly all actives have a fitted effect of over 60% in size. Further: potency means the concentration at half of the fitted maximal effect. Summed up: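 Luminescent read-out of luciferin formed from Luciferin-H EGE (10uM, equal to KM). Enzyme 5nM in 50mM KPO4; compound added, 10 min at 37C, then NADPH regenerating system for 60 min at 37C. Full inhibition defined by 57uM ketoconazole.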
Sequence of Cytochrome P450 2C19 (Homo sapiens) (P33261 whole entry, looked up): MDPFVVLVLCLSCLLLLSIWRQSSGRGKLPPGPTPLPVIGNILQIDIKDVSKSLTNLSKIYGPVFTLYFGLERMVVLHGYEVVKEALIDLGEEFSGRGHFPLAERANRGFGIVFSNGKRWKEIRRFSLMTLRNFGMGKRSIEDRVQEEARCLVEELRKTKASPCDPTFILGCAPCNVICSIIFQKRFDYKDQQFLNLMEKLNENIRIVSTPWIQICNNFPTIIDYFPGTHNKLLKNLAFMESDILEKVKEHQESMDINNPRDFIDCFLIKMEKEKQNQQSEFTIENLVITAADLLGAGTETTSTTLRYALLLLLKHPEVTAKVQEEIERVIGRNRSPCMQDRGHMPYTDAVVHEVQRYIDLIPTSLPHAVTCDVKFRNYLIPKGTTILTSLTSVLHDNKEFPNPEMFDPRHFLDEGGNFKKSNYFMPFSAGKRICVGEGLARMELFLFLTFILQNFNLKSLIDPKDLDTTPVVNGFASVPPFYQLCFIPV

Sequence of Cytochrome P450 2C9 (Homo sapiens) (P11712 whole entry, looked up): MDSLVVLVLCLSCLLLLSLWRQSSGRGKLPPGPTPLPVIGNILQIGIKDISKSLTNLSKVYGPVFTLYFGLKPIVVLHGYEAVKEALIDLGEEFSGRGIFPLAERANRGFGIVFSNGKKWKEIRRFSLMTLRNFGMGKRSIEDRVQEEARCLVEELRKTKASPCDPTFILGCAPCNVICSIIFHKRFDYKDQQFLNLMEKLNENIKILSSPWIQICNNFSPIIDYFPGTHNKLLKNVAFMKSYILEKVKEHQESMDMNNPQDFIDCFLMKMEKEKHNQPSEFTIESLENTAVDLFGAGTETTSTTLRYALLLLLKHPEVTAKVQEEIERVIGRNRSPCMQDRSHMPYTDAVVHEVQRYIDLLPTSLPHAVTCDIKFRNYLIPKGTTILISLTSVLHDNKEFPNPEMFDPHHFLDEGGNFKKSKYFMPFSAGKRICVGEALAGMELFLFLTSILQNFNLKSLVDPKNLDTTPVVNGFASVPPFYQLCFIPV
Sequence of Cytochrome P450 2D6 (Homo sapiens) (P10635 whole entry, looked up): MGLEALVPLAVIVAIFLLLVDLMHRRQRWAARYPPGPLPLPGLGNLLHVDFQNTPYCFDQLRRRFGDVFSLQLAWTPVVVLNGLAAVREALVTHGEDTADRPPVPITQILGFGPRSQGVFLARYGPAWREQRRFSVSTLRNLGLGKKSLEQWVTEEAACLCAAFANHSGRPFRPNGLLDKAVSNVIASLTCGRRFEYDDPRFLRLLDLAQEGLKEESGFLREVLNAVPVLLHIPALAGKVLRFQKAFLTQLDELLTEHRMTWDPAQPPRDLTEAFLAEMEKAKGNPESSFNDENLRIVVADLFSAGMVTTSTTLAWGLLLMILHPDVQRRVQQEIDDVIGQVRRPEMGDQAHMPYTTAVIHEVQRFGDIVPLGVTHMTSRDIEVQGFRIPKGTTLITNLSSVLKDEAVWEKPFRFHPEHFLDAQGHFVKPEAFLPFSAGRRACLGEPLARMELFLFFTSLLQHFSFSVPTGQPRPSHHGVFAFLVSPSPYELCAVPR
Sequence of Cytochrome P450 3A4 (Homo sapiens) (P08684 whole entry, looked up): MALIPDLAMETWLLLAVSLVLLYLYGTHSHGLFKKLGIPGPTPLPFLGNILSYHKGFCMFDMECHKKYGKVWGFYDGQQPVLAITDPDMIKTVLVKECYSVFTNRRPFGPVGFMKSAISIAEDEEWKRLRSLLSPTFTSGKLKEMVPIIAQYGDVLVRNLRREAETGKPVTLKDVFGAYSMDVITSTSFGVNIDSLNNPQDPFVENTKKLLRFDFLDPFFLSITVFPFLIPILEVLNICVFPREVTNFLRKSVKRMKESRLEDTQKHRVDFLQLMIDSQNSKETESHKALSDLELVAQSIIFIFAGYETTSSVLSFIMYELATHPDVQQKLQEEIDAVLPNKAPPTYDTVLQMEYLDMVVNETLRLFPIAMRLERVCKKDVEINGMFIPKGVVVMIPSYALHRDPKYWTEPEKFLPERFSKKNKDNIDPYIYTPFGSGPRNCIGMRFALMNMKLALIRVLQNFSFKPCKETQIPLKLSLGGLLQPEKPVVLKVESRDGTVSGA

Regarding `COc1ccc(OCC2CN3C(CCC(C)C3c3ccc(Br)cc3)C(=O)O2)cc1` (stereo not drawn), the Potency entry in test [1], in test [4] and in test [5] was “inactive” in each case. The Potency in test [2] is 3.98 µM (active). Besides, the activity change, positive = activation in test [3] was -46.6% [at 11.4 µM] and -70% [at 11.4 µM].
As to `C#CCC(C(=O)OC)(C(=O)OC)C(C[N+](=O)[O-])c1ccccc1` (stereo not drawn), the Potency entry in test [1], in test [4] and in test [5] was “inactive” in each case. For the same compound, the Potency in test [2] was 3.16 µM (active). Moreover, in test [3], the activity change, positive = activation was -77% [at 11.4 µM].
Turning to `Cc1ccc(S(=O)(=O)N[C@@H](CCc2ccccc2)CC(=O)C(C)(C)C)cc1`, the Potency is 3.98 µM (active) in test [1], 1.58 µM (active) in test [2] and 1.58 µM (active) in test [5]. Also, the activity change, positive = activation in test [3] was -96.1% [at 11.4 µM].
Consider `CC(=O)OCC1OC(C#Cc2ccc(F)cc2F)C=CC1OC(C)=O` (stereo not drawn), for which the Potency in test [1] is 5.01 µM (active); in test [2], 3.16 µM (active); in test [5], 2.51 µM (active). Further, in test [3], the activity change, positive = activation is -91.4% [at 11.4 µM].
As to `CCOC(=O)[C@]1(C(NC(=O)OC)c2ccco2)CCCC1=O` (stereo partly drawn), the Potency entry in test [1], in test [4] and in test [5] was “inactive” in each case. Moreover, in test [2], the activity change, negative = inhibition was -19.8% [at 11.4 µM].
Regarding `COC(=O)/C=C/C1c2ccccc2C(OC)C1C` (stereo not drawn), the Potency entry in test [1], in test [4] and in test [5] was “inactive” each time. Besides, the activity change, negative = inhibition in test [2] is -4.29% [at 11.4 µM].
For `CC1CCC(C(=O)O)NC1c1cccc(N2CCCC2=O)c1` (stereo not drawn), the Potency entry in test [1] and in test [4] was “inactive” in each case. Also, in test [2], the activity change, negative = inhibition is -12.3% [at 11.4 µM].
As for `CC1CCC2C(=O)N3C(CCC(C)C3c3ccc(-c4ccco4)cc3)C(=O)N2C1c1ccc(-c2ccco2)cc1` (stereo not drawn), the Potency entry in test [1], in test [4] and in test [5] was “inactive” each time. In test [2], the activity change, negative = inhibition was -11.9% [at 11.4 µM].
